PI5P4Ka inh = PI5P4K alpha (human) kinase inhibition; P48426; PI5P4Kalpha enzyme, ADP-Glo luminescence, 60 min; hits give low values; max response, %; 330,000 tested, 1.2% active; active means max response of -50% or lower; inconclusive means between -30% and -50%; inactive means -30% or higher; further: value at the top dose of about 77 µM; on the % scale 0 is the no-effect control and ±100 the full control effect
Target sequence (P48426 whole entry, looked up): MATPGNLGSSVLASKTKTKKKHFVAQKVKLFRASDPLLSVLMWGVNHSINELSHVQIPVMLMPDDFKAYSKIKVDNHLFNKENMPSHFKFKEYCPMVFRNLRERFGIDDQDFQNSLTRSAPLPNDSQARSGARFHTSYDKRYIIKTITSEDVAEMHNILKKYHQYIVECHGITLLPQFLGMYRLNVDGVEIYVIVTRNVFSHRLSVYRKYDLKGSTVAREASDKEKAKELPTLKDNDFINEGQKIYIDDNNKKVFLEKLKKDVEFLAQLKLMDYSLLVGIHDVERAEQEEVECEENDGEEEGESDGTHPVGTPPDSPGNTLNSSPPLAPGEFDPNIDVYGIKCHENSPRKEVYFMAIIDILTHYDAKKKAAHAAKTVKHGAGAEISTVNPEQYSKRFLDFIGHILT
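Reactions run in 0.038 M HEPES pH 7.4, 0.28 mM EGTA, 0.1% CHAPS and 5% DMSO, with PI5P4Kalpha, substrate, compound and 5 microM ATP final, one hour at room temperature. Readout is ADP-Glo luminescence.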
HP1b binding inh = inhibitors of HP1-beta chromodomain binding to methylated histone tails. 390,000 tested, 0.56% active. P83916. AlphaScreen HP1-beta / biotin-H3K9me3 peptide binding. Potency, µM (series often up to 114 µM), for the others: at the top dose activity change, negative = inhibition, hits mostly inhibitors. AID 540317; further: potency means the concentration at half of the fitted maximal effect; nearly all actives have a fitted effect of over 70% in size
Target sequence (P83916 whole entry, looked up): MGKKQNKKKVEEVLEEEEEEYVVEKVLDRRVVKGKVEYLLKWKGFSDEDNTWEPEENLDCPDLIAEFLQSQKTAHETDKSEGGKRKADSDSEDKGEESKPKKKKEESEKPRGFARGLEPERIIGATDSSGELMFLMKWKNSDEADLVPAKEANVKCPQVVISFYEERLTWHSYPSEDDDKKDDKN
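AlphaScreen: HP1-beta (50 nM) preformed 30 min with biotin-H3(1-18)K9me3 peptide (50 nM) in PBS pH 7.4, 0.01% Tween-20. Compound added for 30 min at RT, then streptavidin donor/nickel chelate acceptor beads (10 ug/mL) for 30 min.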
PLK1 PBD block = PLK1 (human) polo-box domain binding inhibition; 360,000 tested, 2.8% active; Potency, µM, inactives show max response, negative = inhibition, usual class: inhibitors; P53350; Plk1 PBD binding of FITC phosphopeptide, fluorescence polarization; further: potency means the concentration at half of the fitted maximal effect; series mostly up to about 57 µM; on the % scale 0 is the no-effect control and ±100 the full control effect; nearly all actives have a fitted effect of over 65% in size
BAZ2B block = inhibitors of human BAZ2B bromodomain. Potency, µM (highest dose often 114 µM), for inactives: top-dose activity change, negative = inhibition, most hits filed as inhibitors. 360,000 tested, 4.4% active. Q9UIF8. AlphaScreen BAZ2B-H3K14Ac peptide displacement; further: potency means the concentration at half of the fitted maximal effect; on the % scale 0 is the no-effect control and ±100 the full control effect; nearly all actives have a fitted effect of over 60% in size
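Multi-concentration screen (max 110 uM) measuring displacement of acetylated histone H3 peptide from BAZ2B by AlphaScreen, using 50 nM protein, 50 nM peptide and 10 ug/mL streptavidin donor plus Ni-chelate acceptor beads.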
GCN5L2 inh = GCN5L2 (KAT2A) acetyltransferase inhibition; GCN5L2 HAT assay, ThioGlo1 CoA-SH fluorescence; Potency, µM (highest dose often 58.9 µM), for the others: at the top dose activity change, negative = inhibition, most hits filed as inhibitors; 390,000 tested, 0.21% active; AID 504327; further: potency means the concentration at half of the fitted maximal effect; on the % scale 0 is the no-effect control and ±100 the full control effect
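Preincubate 20nM GCN5L2 with compound 15 min, RT → add 50uM ThioGlo1 + 75uM H3(1-25) + 70uM acetyl-CoA → read fluorescence 0 and 20 min. Primary qHTS; fluorescent artifacts likely.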
JMJD2A Tudor inh = blocks the human JMJD2A Tudor domain; O75164; AlphaScreen JMJD2A-Tudor / H3K4me3 peptide binding; Potency, µM (top dose mostly 114 µM), inactives show at the highest dose activity change, negative = inhibition, most hits filed as inhibitors; 390,000 tested, 4.4% active; further: potency means the concentration at half of the fitted maximal effect; on the % scale 0 is the no-effect control and ±100 the full control effect; nearly all actives have a fitted effect of over 50% in size
Numbers without * were called inactive; [ ] = remark or other dose. Compounds with a hit are over-represented: about 7% of the library has one in this group of screens. Unless noted, the call rests on the fitted dose curve; in most records, active means well fitted curve in the direction sought with a large enough effect; inconclusive means small, poorly fitted or top-dose-only effect, or another doubt; inactive means no such curve, though single readings can be large; an effect the other way counts as inactive or inconclusive.

For Cc1c(NC(=S)N/N=C/c2cc([N+](=O)[O-])ccc2O)c(=O)n(-c2ccccc2)n1C the results were PI5P4Ka inh -61*, HP1b binding inh 26%, PLK1 PBD block -12%, BAZ2B block 5.6µM*, GCN5L2 inh -27% and JMJD2A Tudor inh 28µM*.
Screening O=C(O)c1ccc(N2C(=O)c3cccc4c(C(=O)O)ccc(c34)C2=O)cc1 returned PI5P4Ka inh inconclusive, HP1b binding inh 79µM*, PLK1 PBD block 0%, BAZ2B block 50µM*, GCN5L2 inh -14% and JMJD2A Tudor inh 45µM*.
`CCOC(=O)c1sc(NC(=O)C(C)Oc2ccc(OC)cc2)c(C(=O)OCC)c1C` (configuration not stated) gave HP1b binding inh 44%, BAZ2B block 5%, GCN5L2 inh -7% and JMJD2A Tudor inh -25%.
For COC(=O)c1cc(NS(=O)(=O)c2cc(Br)cc3c2N(C(C)=O)CC3)cc(C(=O)OC)c1 the results were HP1b binding inh 37%, BAZ2B block 71µM*, GCN5L2 inh -1% and JMJD2A Tudor inh 4%.
For CN(C)c1ccc(C(CNS(=O)(=O)c2ccc3ccccc3c2)c2c[nH]c3ccccc23)cc1 (configuration not stated) the results were PI5P4Ka inh -1, HP1b binding inh inconclusive, PLK1 PBD block 1%, BAZ2B block 13µM*, GCN5L2 inh -12% and JMJD2A Tudor inh 28µM*.
O=C(CCCC(=O)OCC(=O)c1ccc(Cl)cc1)NC1CCCCC1 was read as PI5P4Ka inh 6, HP1b binding inh 26%, PLK1 PBD block 3%, BAZ2B block -6%, GCN5L2 inh -16% and JMJD2A Tudor inh 1%.
`Cc1cccc(C)c1NC(=O)CN1C(=O)S/C(=C\c2cccn2C)C1=O` gave HP1b binding inh 21%, PLK1 PBD block -3%, BAZ2B block 6%, GCN5L2 inh -7% and JMJD2A Tudor inh -9%.
`Clc1cc2cccnc2c2ncccc12` gave PI5P4Ka inh 0, HP1b binding inh 22%, PLK1 PBD block -2%, BAZ2B block 3.5µM*, GCN5L2 inh 2% and JMJD2A Tudor inh -7%.
`CCOc1ccc(-c2csc(/C(C#N)=C\c3ccc(O)c([N+](=O)[O-])c3)n2)cc1` gave PI5P4Ka inh inconclusive, HP1b binding inh 35µM*, PLK1 PBD block 19µM*, BAZ2B block 7.1µM*, GCN5L2 inh inconclusive and JMJD2A Tudor inh 22µM*.
`COc1ccc(-c2cc(C(F)(F)F)nc(SCCC(=O)Nc3ccc(O)cc3)n2)cc1` gave HP1b binding inh 15%, BAZ2B block 1%, GCN5L2 inh 2% and JMJD2A Tudor inh -12%.
Screening CN1C(=O)N(C)c2ccc(C=O)c3cccc1c23 returned PI5P4Ka inh -5, HP1b binding inh 87%, PLK1 PBD block -16%, BAZ2B block -2%, GCN5L2 inh -10% and JMJD2A Tudor inh -16%.
`Cc1ccc(-n2cc(CNCCc3ncc(C)[nH]3)c(-c3ccc(F)cc3)n2)cc1` gave PI5P4Ka inh 10, HP1b binding inh -5%, PLK1 PBD block -6%, BAZ2B block inconclusive, GCN5L2 inh -7% and JMJD2A Tudor inh 56µM*.
CC(C)C1=CC(=NS(=O)(=O)c2cccc([N+](=O)[O-])c2)C=C(C(C)C)C1=O was read as PI5P4Ka inh 1, HP1b binding inh 1%, PLK1 PBD block -16%, BAZ2B block 7%, GCN5L2 inh -4% and JMJD2A Tudor inh -21%.
Screening CC(=O)Nc1c(O)cc(Br)c2nonc12 returned HP1b binding inh 16%[57 µM] and JMJD2A Tudor inh -18%[57.1 µM].
Screening CCCCCCNC(=O)N[C@H](C(=O)NCCC[C@H]1CN2C(=NC[C@H]2C)N1CCC(c1ccccc1)c1ccccc1)C(C)O (some centres not stated) returned BAZ2B block 20µM* and GCN5L2 inh 7.9µM*.
`COc1ccc(N2CCN(CC(O)COC(C)(C)C)CC2)cc1` (configuration not stated) gave PI5P4Ka inh -3, HP1b binding inh inconclusive, PLK1 PBD block 0%, BAZ2B block 45µM*, GCN5L2 inh 1% and JMJD2A Tudor inh 18µM*.
CCCCNc1c(-c2ccccn2)nc2nc(C)cc(C)n12 was read as PI5P4Ka inh -3 and PLK1 PBD block 4%.
`O=C(NCc1ccc(Cl)c(Cl)c1)c1ccco1` gave PI5P4Ka inh 1, HP1b binding inh 28%, PLK1 PBD block -15%, BAZ2B block 4%, GCN5L2 inh -4% and JMJD2A Tudor inh 0%.
CCOc1cc(/C=C(\C#N)C(=O)Nc2cccc(C(=O)O)c2)ccc1OCc1ccccc1Cl was read as PI5P4Ka inh 1, HP1b binding inh -25%, PLK1 PBD block 21µM*, BAZ2B block 50µM*, GCN5L2 inh inconclusive and JMJD2A Tudor inh 56µM*.
CC1(N=Cc2cc(Cl)ccc2O)COP(=O)(NC2CCCC2)OC1 (configuration not stated) was read as PI5P4Ka inh 0, HP1b binding inh 19%, PLK1 PBD block -8% and JMJD2A Tudor inh -16%.
`CC(=O)NC(CC(=O)OCC(=O)c1cc(C)ccc1C)c1ccccc1` (configuration not stated) gave PI5P4Ka inh 0, HP1b binding inh 41%, PLK1 PBD block 2%, GCN5L2 inh -2% and JMJD2A Tudor inh -2%.
`Cc1cccc2nc(-c3ccccn3)c(Nc3ccc(F)cc3)n12` gave HP1b binding inh 19%, BAZ2B block 16µM*, GCN5L2 inh -8% and JMJD2A Tudor inh 45µM*.
Screening COc1ccc(CCn2c(-c3ccc(Cl)cc3)n[nH]c2=S)cc1OC returned PI5P4Ka inh -1, HP1b binding inh 36%, PLK1 PBD block -1%, BAZ2B block inconclusive, GCN5L2 inh -2% and JMJD2A Tudor inh -21%.
For CCOc1cccc(C(=O)NC(=S)Nc2ccc(N3CCN(CC)CC3)cc2)c1 the results were PI5P4Ka inh 5, HP1b binding inh inconclusive, PLK1 PBD block -12%, BAZ2B block 35µM*, GCN5L2 inh 1% and JMJD2A Tudor inh 56µM*.
Cc1ccccc1Nc1nc(-c2sc(NC(=O)c3ccc([N+](=O)[O-])cc3)nc2C)cs1 was read as BAZ2B block 45µM* and GCN5L2 inh -19%.

High-throughput results deposited in PubChem by National Center for Advancing Translational Sciences (NCATS).
